Measurements from PubChem BioAssay AID652017 (The Scripps Research Institute Molecular Screening Center, 2013).
The campaign covered roughly 370,000 compounds. About 3,800 (1%) were called active. Rule as the data show it: active = activation above about 7.8%; inactive = the rest. The entries come from a sample that favours actives as a whole.

assay: SMARCA2 (BRM) function activators, primary screen, cell-based, luminescence, high throughput (AID 652017); conditions: MG213 cells, MMTV-luciferase reporter, dexamethasone, overnight; at 9.1 µM; stronger effect = higher value;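 also: 0% = vehicle wells and 100% = reference activator wells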

activation, active:
Cc1ccnc(Nc2nc3ccccc3s2)n1 10.6%, O=C(O)c1cccc(N=NN2CCCCCC2)c1 17.7%, N#Cc1ccccc1NC(=O)c1cccc(COc2ccc(Cl)cc2Cl)c1 9.56%, CCN(CC)C(=O)CSc1nnc(-c2cccc(OC)c2)o1 8.29%, Cc1ccc(-c2c(C)n([O-])c3c([n+]2=O)CCC3)cc1 14.5%, O=C(Nc1ccc(NC(=O)c2cccs2)cn1)c1ccco1 9.66%, Cc1ccc(-c2nc3ccc(Br)cn3c2Cc2ccccc2C(F)(F)F)cc1 8.44%, O=C(OCC(=O)c1cccs1)C1=COCCO1 8.48%, Cc1noc(C)c1S(=O)(=O)N(C)C[C@H]1Oc2c(NC(=O)Nc3ccc4c(c3)OCO4)cccc2C(=O)N([C@H](C)CO)C[C@@H]1C 8.33%, NS(=O)(=O)c1ccccc1NC(=O)c1c(O)c2ccccc2[nH]c1=O 9.94%

activation, inactive:
CCC1CO/C(=C(\C(=C(Cl)Cl)N2CCOCC2)[N+](=O)[O-])N1 (configuration not stated) -2.15%, O=C(CNC(=O)c1cc2c(s1)CCC2)Nc1ccccc1Br 3.62%, COC(=O)Cc1ccc(NC(=S)NCc2ccco2)cc1 -1.02%, COc1ccc(OCC(=O)NCCc2ccc(S(N)(=O)=O)cc2)cc1 2.09%, COC(=O)[C@]12C[C@H](CC(=O)N3CCOCC3)C(=O)N(Cc3ccc(Cl)cc3Cl)C1=C[C@H](COCc1ccccc1)O[C@@H]2C -3.76%, CC(C)C[C@H]1CNC(=O)C(=O)N1C[C@@H]1CCCN1C[C@H](Cc1ccccc1)N1C[C@H](CC(C)C)N(CC2CCCCCC2)C(=O)C1=O -3.56%, CC(c1c[nH]c2ccccc12)c1c(-c2ccccc2)n(C)c2ccccc12 (configuration not stated) -5.18%, CC(=O)c1cc(-c2ccc3ccccc3c2)c(=O)n2c1CCC2 -0.02%, O=C(OC12CCCN(C1)/C(=C/c1cccnc1)C2)C1CCCC1 (configuration not stated) -1.64%, COc1ccccc1C(=O)NC1CCCCN(C(C)C)C1=O (configuration not stated) -0.79%, CCOC(=O)c1ccccc1NC(=O)c1c(N)n(C)c(=O)[nH]c1=O -0.83%, CCOC(=O)N1CCN(Cc2nc3cc(NC(=O)CC)ccc3n2CC)CC1 -1.94%, Cc1ccc(NC(=S)NNC(=O)CSc2nnc(SCc3ccccc3Cl)s2)cc1 -6.06%, O=C1C2CCCN2C(=O)N1CCCCN1CCN(c2cccc(C(F)(F)F)c2)CC1 (configuration not stated) 2.48%, S=C(NCCC1=CCCCC1)Nc1ccccc1 2.03%, COC(=O)C12C=C3CC(c4ccccc4)=C3C(=O)N1Cc1[nH]c3ccccc3c1C2 (configuration not stated) -3.71%, CC(=O)Nc1cccc(-c2cc(NC(C)=O)c3ncc(-c4ccccc4)n3c2)c1 -12.2%, S=C(NCCCc1cnc[nH]1)NCCCN(Cc1ccc(Cl)c(Cl)c1)c1ccc(Br)cn1 -3.8%, Cc1ccccc1-n1cc(CNC(=O)CC2C(=O)NCCN2C/C=C/c2ccccc2)cn1 (configuration not stated) -1.02%, CCOC(=O)C1C(c2ccc(O)cc2)NC(=O)NC1(O)C(F)(F)F (configuration not stated) -2.11%, Cc1ccccc1OCCOc1ccc([N+](=O)[O-])cc1/C=N/n1cnnc1 -1.85%, CC1CCC(NS(=O)(=O)c2ccc3c(c2)CC(=O)N3)CC1 (configuration not stated) -2.52%, COc1ccc(Cn2cc(COC(=O)N(C)Cc3ccccc3)nn2)cc1 0.64%, COc1ccc(C)cc1N(C)C(=O)c1coc(=O)c2ccccc12 -4.4%, CSc1ccc(C=Nn2c(-c3ccc(F)cc3)n[nH]c2=S)cc1 -5.15%, CCc1nc2ccc(C(=O)NCCNC(C)=O)cn2c1N(CC)Cc1cccc(Br)c1 -2.59%, Cc1ccccc1CN1CCCCC(NC(=O)c2cccc(C#N)c2)C1=O (configuration not stated) -3.87%, CN(CCc1ccccc1)C(=O)Cn1nc(-c2ccccc2)ccc1=O -2.33%, O=C(Nc1ccc(OC(F)(F)F)cc1)c1ccc2c(c1)no[n+]2[O-] -7.81%, CCOC(=O)[C@]12CCCCC/C=C\1N(Cc1ccc(OC)cc1)C(=O)[C@H]2CC(=O)N1CCOCC1 -3.81%, Cc1ccc(SCC(=O)NC(=O)NCc2ccco2)c(C)c1 -0.59%, CCOc1ccccc1NC(=O)C12CC3CC(C1)CC(c1ccc(C)cc1)(C3)C2 -1.92%, COC(=O)Cc1nnn2c1[C@H](C)[C@@H](OC)c1cc(Br)ccc1-2 -2.14%, COCC(=O)N1CCCC(C(=O)c2ccc(C(F)(F)F)cc2)C1 (configuration not stated) -2.48%, CN(CC(=O)Nc1cccc(F)c1)C(=O)C1CSC2(C)CCC(=O)N12 (configuration not stated) -0.29%, Cc1ccc(C2=C/C(=C\c3cccnc3)C(=O)O2)cc1 5.23%, O=C(CC1CCCCC1)NCc1ccccc1 2.93%, CCCCn1nnnc1C(c1ccccc1)N1CCN(c2ccccc2OC)CC1 (configuration not stated) -1.13%, Cc1cc(OC(=O)c2ccc(OC(C)C)cc2)c([N+](=O)[O-])c(=O)[nH]1 -2.6%, CCOC(=O)c1cnc2ccc(F)cc2c1Nc1ccc2c(c1)OCCO2 -4.81%, Cc1cc(Br)cn2c(Cc3ccccc3C(F)(F)F)c(-c3ccc(C#N)cc3)nc12 -1.52%, C=CCN1C(=O)[C@@H](CC(=O)N2CCN(C(=O)OCC)CC2)[C@]2(C(=O)OCC)CCCCC/C=C/12 0.06%, CCN(CC)C(=O)CC[C@@H]1CC[C@]2(CCCN(S(=O)(=O)C3CCCCC3)C2)O1 -3.43%, CCCCNc1ccc(C(=O)Nc2cccc(C)n2)cc1[N+](=O)[O-] -1.63%, Cc1cc(=O)[nH]c(SCC(=O)Nc2ccc(Cl)cc2C)n1 -2.94%, C=CCn1c(SCC(=O)/C(C#N)=C(\C)N)nc2sc(C)c(C)c2c1=O -1.26%, O=C(O)Cn1c(Cc2ccccc2)nc2ccccc21 -0.68%
